Screening data from PubChem.
POLK inh = blocks human DNA polymerase kappa activity; Q9UBT6; purified Pol kappa, fluorescent DNA synthesis assay, 10 min; Potency, µM (top dose mostly 107 µM), for inactives: at the top dose activity, negative = inhibition, usual class: inhibitors; actives 0.53% (n = 400,000); AID 588579; also: % is scaled to controls: 0 for no effect and ±100 for the full control effect
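First, compounds were pin-transferred onto 10 nM Pol kappa. After 15 min at room temperature, substrate was added to 50 nM final. Fluorescence was then measured kinetically at 0 and 10 min.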
TDP1 block = TDP1 (human) enzyme inhibition; Q9NUW8; recombinant TDP1, AlphaScreen DNA substrate cleavage; Potency, µM (highest dose often 130 µM), inactives show top-dose activity change, negative = inhibition, usual class: inhibitors; actives 0.28% (n = 350,000); AID 485290; also: % is scaled to controls: 0 for no effect and ±100 for the full control effect; nearly all actives have a fitted effect of over 40% in size
Target sequence (Q9NUW8 whole entry, looked up): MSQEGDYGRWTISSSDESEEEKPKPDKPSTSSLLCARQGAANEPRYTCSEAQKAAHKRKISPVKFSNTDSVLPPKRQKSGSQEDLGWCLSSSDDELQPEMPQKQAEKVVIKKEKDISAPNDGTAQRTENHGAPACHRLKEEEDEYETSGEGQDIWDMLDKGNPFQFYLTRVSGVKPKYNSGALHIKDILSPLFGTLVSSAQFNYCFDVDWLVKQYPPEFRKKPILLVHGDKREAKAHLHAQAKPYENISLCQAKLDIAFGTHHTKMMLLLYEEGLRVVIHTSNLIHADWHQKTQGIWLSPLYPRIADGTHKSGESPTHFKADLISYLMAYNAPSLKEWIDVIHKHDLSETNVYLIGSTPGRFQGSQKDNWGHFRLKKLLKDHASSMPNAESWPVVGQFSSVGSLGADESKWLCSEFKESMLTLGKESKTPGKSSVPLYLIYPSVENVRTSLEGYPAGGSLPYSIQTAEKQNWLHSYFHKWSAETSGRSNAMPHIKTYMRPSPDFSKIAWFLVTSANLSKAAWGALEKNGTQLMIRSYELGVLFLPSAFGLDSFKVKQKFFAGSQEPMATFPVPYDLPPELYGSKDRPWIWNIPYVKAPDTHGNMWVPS
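AlphaScreen read-out: signal falls as enzyme removes the 3' tyrosine-FITC from a 5'-biotinylated DNA oligo (15 nM, 5 min, RT). Enzyme was E. coli-made recombinant Tdp1 at 1 nM, exposed to compound for 15 min beforehand; beads 10 ug/ml, 10 min.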
Pol eta inh = blocks human DNA polymerase eta activity. recombinant Pol eta, fluorescent DNA replication assay. Potency, µM (top dose mostly 114 µM), inactives show at the highest dose activity change, negative = inhibition, hits mostly inhibitors. Q9Y253. actives 1.2% (n = 390,000); also: % is scaled to controls: 0 for no effect and ±100 for the full control effect
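Pol eta at 10 nM preincubated with compounds 15 min at room temperature; reaction started with fluorescent substrate (50 nM final) and read kinetically at 0 and 10 min.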
Pol beta inh = DNA polymerase beta (human) inhibition; actives 1.3% (n = 340,000); Potency, µM (top dose mostly 114 µM), without a hit: at the highest dose activity change, negative = inhibition, actives largely listed as inhibitors; Pol beta primer extension/strand displacement, fluorescence kinetic; P06746; also: % is scaled to controls: 0 for no effect and ±100 for the full control effect
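Values derive from four-parameter Hill fits of normalized kinetic data: reads at 0 and 10 min following addition of 50 nM substrate to 10 nM Pol beta preincubated 15 min with compound.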
Pol iota inh = blocks human DNA polymerase iota activity; AID 588590; Pol iota fluorescent replication assay, 10 min; actives 1% (n = 390,000); Potency, µM (titrated, usually from 115 µM), without a hit: at the highest dose activity, negative = inhibition, usual class: inhibitors; Q9UNA4
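Fluorescent replication assay read twice, at 0 min and 10 min after adding 50 nM (final) substrate. Enzyme (10 nM) and compounds were first incubated 15 min at room temperature; enzyme-free buffer wells were negative controls.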
The depositor's hits bear a star; [ ] = remark or other dose. Sampled rows, rich in hits. Any-hit rate of the full collection: about 2.4%. Calls follow the shape of the dose curve; as a rule, active = well fitted curve in the direction sought with a large enough effect; inconclusive = small, poorly fitted or top-dose-only effect, or another doubt; inactive = no such curve, though single readings can be large; an effect the other way counts as inactive or inconclusive. Potency is read from the fitted curve at half-maximal effect.

For NS(=O)(=O)c1cccc(C(=O)NC2CCSc3ccccc32)c1 (stereo not drawn) the results were POLK inh 5%, Pol eta inh -14%, Pol beta inh 11% and Pol iota inh 25%.
Screening CC(/C=C/C=C(\C)C(=O)O[C@@H]1O[C@H](CO[C@@H]2O[C@H](CO)[C@@H](O)[C@H](O)[C@H]2O)[C@@H](O)[C@H](O)[C@H]1O)=C\C=C\C=C(C)\C=C\C=C(/C)C(=O)O[C@@H]1O[C@H](CO[C@@H]2O[C@H](CO)[C@@H](O)[C@H](O)[C@H]2O)[C@@H](O)[C@H](O)[C@H]1O returned POLK inh 21µM* and TDP1 block -15%.
O=c1cc(-c2ccccc2O)oc2cc(O)ccc12 was read as POLK inh -6%[60.1 µM] and TDP1 block -10%[56.1 µM].
Screening Cc1cc(=O)c2cc(C(=O)Nc3ccc(F)cc3)ccc2[nH]1 returned POLK inh 12%, TDP1 block 3%, Pol eta inh -7%, Pol beta inh -1% and Pol iota inh 112%.
`Cc1sc2nc3c(SC(C)C(=O)O)cc(C(=O)c4ccccc4O)cn3c(=O)c2c1C` (stereo not drawn) gave POLK inh -25%, TDP1 block 4%, Pol eta inh inconclusive, Pol beta inh inconclusive and Pol iota inh inconclusive.
For CCOc1ccc(N(C(=O)OC(C)(C)C)C(=O)c2ccc(O[Si](C)(C)C(C)(C)C)cc2)c(I)c1 the results were POLK inh -14%, TDP1 block 9% and Pol iota inh -6%.
`COc1ccc(C#Cc2c(-c3ccc(OC)cc3)oc3ccc(-c4ccc(OC)cc4)cc23)cc1` gave POLK inh -14%, Pol eta inh -4% and Pol iota inh 8%.
CC(/C=N/NC(=O)c1cc(-c2ccc(C)s2)[nH]n1)=C\c1ccccc1 was read as POLK inh -3%, TDP1 block 2%, Pol eta inh -16%, Pol beta inh 14% and Pol iota inh 56%.
For CCCCCCCCOc1ccccc1C(=O)Nc1ccc(C(=O)OCC[N+](C)(CC)CC)cc1 the results were POLK inh -3%[19.4 µM] and TDP1 block 11%.
Screening O=C1C=C(c2ccccc2)CC(c2cccs2)C1n1cnc([N+](=O)[O-])c1 (stereo not drawn) returned POLK inh -15%, TDP1 block 2%, Pol eta inh inconclusive, Pol beta inh 50µM* and Pol iota inh -20%.
Screening COC(=O)c1cnn(-c2ccc(C(=O)Nc3ccc(C(C)=O)cc3)cc2)c1N returned POLK inh -9%[60.1 µM], TDP1 block 35µM*, Pol eta inh 1%, Pol beta inh 10% and Pol iota inh 20%.
Screening O=C(O)/C=C/C(=O)Nc1ccc(O)cc1 returned POLK inh inconclusive, TDP1 block 3%, Pol eta inh inconclusive, Pol beta inh 37% and Pol iota inh inconclusive.
For CCCCN(CCCC)C(=O)CN(C)S(=O)(=O)c1ccc2c(c1)c(=O)n(C)c(=O)n2C the results were POLK inh -8%, TDP1 block 8%, Pol eta inh -16%, Pol beta inh 6% and Pol iota inh 11%.
Nc1nc2c(c(=O)[nH]1)CN(Cc1ccccc1)CC2 was read as POLK inh 4%, Pol eta inh -21% and Pol iota inh 64%.
Screening CC(C)(C)c1nnc(N/N=C/c2cc(Br)ccc2O)n(N)c1=O returned POLK inh -9%, TDP1 block 11%, Pol eta inh -16%, Pol beta inh -14% and Pol iota inh 10%.
Screening O=[N+]([O-])c1cccc(CNC2CCCCCC2)c1 returned POLK inh 0%, TDP1 block -1%, Pol eta inh -11%, Pol beta inh 28µM* and Pol iota inh 122%.
`O=C(CCCCCn1c(=S)[nH]c2cc3c(cc2c1=O)OCO3)N1CCN(C(=O)c2ccco2)CC1` gave POLK inh -30%, Pol eta inh inconclusive, Pol beta inh inconclusive and Pol iota inh 28µM*.
Screening O=C(CSc1ncnc2scc(-c3ccccc3)c12)N1CCN(Cc2ccc3c(c2)OCO3)CC1 returned POLK inh -18%, TDP1 block 8%, Pol eta inh inconclusive, Pol beta inh 16µM* and Pol iota inh inconclusive.
For COc1ccc(C(=O)NCC(c2ccc(N(C)C)cc2)N2CCc3ccccc32)cc1 (stereo not drawn) the results were POLK inh -9%[60.1 µM], TDP1 block 11%, Pol eta inh -20%, Pol beta inh 5% and Pol iota inh 21%.
For O=C(COC(=O)CNC(=O)c1ccccc1F)Nc1ncc(Cl)cc1Cl the results were POLK inh -23%, TDP1 block -11%, Pol eta inh 50µM* and Pol iota inh inconclusive.
Screening CC(C(=O)NCc1ccc(Cl)cc1)n1ccc2cc(S(=O)(=O)N3CCCCCC3)ccc21 (stereo not drawn) returned POLK inh 3%, TDP1 block 0%, Pol eta inh -24%, Pol beta inh 13% and Pol iota inh 8%.
